Values joined by “and” are separate entries in the source; they are usually repeats but may differ in a detail not shown here. Identical values can stand only once. In all, about 5,500 compounds went through this assay and about 2,000 (36%) were called active. Another 18% or so got no clear call; they are omitted. Cut-off read from the data, not from the text of the source: active = normalized growth mostly below about 0.91 (no sharp cut-off); inconclusive = no clear call, values can overlap the other calls; inactive = mostly above about 0.92. The list shows a part of the results.
Experiment: chemical genetic growth profiling, strain panel (AID 1159580);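 note: tested at 20 µM; growth read once vehicle control cultures reached saturation at 30 °C; 1 = growth at the plate median or of vehicle wells; lower values mean less growth of the strain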
Settings: S. cerevisiae deletion strains, growth OD

Measured: normalized growth

Nc1ncnc2nc[nH]c12
0.393 (active) and 1.02 (inactive): locus YHR030C, strain SLT2, stronger effect = lower value
inactive: locus YAL013W, strain DEP1, stronger effect = lower value 0.94 | locus YAL021C, strain ccr4, stronger effect = lower value 0.99 | locus YAL026C, strain drs2, stronger effect = lower value 0.99 | locus YAL030W, strain snc1, stronger effect = lower value 0.981 | locus YBL061C, strain skt5, stronger effect = lower value 0.98 | locus YBR009C, strain hhf1, stronger effect = lower value 0.992 | locus YBR023C, strain chs3, stronger effect = lower value 0.986 | locus YBR171W, strain sec66, stronger effect = lower value 0.976 | locus YBR229C, strain ROT2, stronger effect = lower value 1.02 | locus YBR231C, strain swc5, stronger effect = lower value 0.982 | locus YBR279W, strain paf1, stronger effect = lower value 0.993 | locus YCL011C, strain gbp2, stronger effect = lower value 0.978 | locus YCL016C, strain dcc1, stronger effect = lower value 0.973 | locus YCL029C, strain bik1, stronger effect = lower value 0.923 | locus YCL061C, strain MRC1, stronger effect = lower value 0.981 | locus YCL069W, strain vba3, stronger effect = lower value 0.99 | locus YCR088W, strain abp1, stronger effect = lower value 0.985 | locus YDL005C, strain med2, stronger effect = lower value 0.985 | locus YDL035C, strain GPR1, stronger effect = lower value 0.894 | locus YDL040C, strain nat1, stronger effect = lower value 0.983 | locus YDL101C, strain DUN1, stronger effect = lower value 0.968 | locus YDL185W, strain tfp1, stronger effect = lower value 1.01 | locus YDR001C, strain nth1, stronger effect = lower value 0.983 | locus YDR069C, strain doa4, stronger effect = lower value 1.01 | locus YDR137W, strain rgp1, stronger effect = lower value 0.985 | locus YDR150W, strain NUM1, stronger effect = lower value 1.02 | locus YDR159W, strain sac3, stronger effect = lower value 1 | locus YDR162C, strain NBP2, stronger effect = lower value 0.951 | locus YDR195W, strain ref2 0.998 | locus YDR297W, strain sur2, stronger effect = lower value 1.01 | locus YDR318W, strain mcm21, stronger effect = lower value 0.939 | locus YDR334W, strain swr1, stronger effect = lower value 0.982 | locus YDR335W, strain msn5, stronger effect = lower value 0.984 | locus YDR388W, stronger effect = lower value 0.98 | locus YDR392W, strain spt3, stronger effect = lower value 0.968 | locus YEL003W, strain gim4, stronger effect = lower value 1.01 | locus YEL037C, strain rad23, stronger effect = lower value 0.984 | locus YEL061C, strain CIN8 (second series), stronger effect = lower value 0.986 | locus YEL061C, strain CIN8, stronger effect = lower value 0.996 | locus YER015W, strain faa2, stronger effect = lower value 0.994 | locus YER016W, strain bim1, stronger effect = lower value 0.994 | locus YER110C, stronger effect = lower value 1 | locus YER111C, strain swi4, stronger effect = lower value 0.983 | locus YER155C, strain BEM2 (second series), stronger effect = lower value 0.989 | locus YER167W, strain BCK2, stronger effect = lower value 1.01 | locus YFR010W, strain ubp6, stronger effect = lower value 0.982 | locus YGL078C, strain dbp3, stronger effect = lower value 0.969 | locus YGL167C, strain pmr1, stronger effect = lower value 0.979 | locus YGL173C, strain kem1, stronger effect = lower value 0.984 | locus YGL227W, strain vid30, stronger effect = lower value 0.987 | locus YGL240W, strain doc1, stronger effect = lower value 0.997 | locus YGL248W, strain PDE1, stronger effect = lower value 0.9 | locus YGL253W, strain hxk2, stronger effect = lower value 0.987 | locus YGR135W, strain pre9, stronger effect = lower value 0.922 | locus YHR013C, strain ard1, stronger effect = lower value 0.975 | locus YHR027C, strain rpn1, stronger effect = lower value 0.979 | locus YHR079C, strain IRE1 (second series), stronger effect = lower value 0.974 | locus YHR079C, strain IRE1, stronger effect = lower value 1.02 | locus YHR094C, strain hxt1, stronger effect = lower value 0.999 | locus YHR142W, strain chs7, stronger effect = lower value 0.955 | locus YHR200W, strain rpn10, stronger effect = lower value 0.998 | locus YIL125W, strain kgd1, stronger effect = lower value 0.991 | locus YIR030C, strain dcg1, stronger effect = lower value 0.988 | locus YJL092W, strain hpr5, stronger effect = lower value 0.99 | locus YJL095W, strain BCK1 (second series), stronger effect = lower value 0.984 | locus YJL115W, strain asf1, stronger effect = lower value 0.99 | locus YJL129C, strain trk1, stronger effect = lower value 0.99 | locus YJL134W, strain LCB3, stronger effect = lower value 1.02 | locus YJL154C, strain vps35, stronger effect = lower value 0.997 | locus YJL164C, strain tpk1, stronger effect = lower value 0.993 | locus YJL166W, strain qcr8, stronger effect = lower value 0.977 | locus YJL168C, strain set2, stronger effect = lower value 1 | locus YJL187C, strain SWE1, stronger effect = lower value 0.98 | locus YJR043C, strain POL32, stronger effect = lower value 0.907
0.593 (active) and 1.02 (inactive): locus YJL095W, strain BCK1, stronger effect = lower value
active: locus YBR021W, strain FUR4, stronger effect = lower value 0.201 | locus YDL074C, strain BRE1, stronger effect = lower value 0.645 | locus YDL192W, strain arf1, stronger effect = lower value 0.797 | locus YDR101C, strain arx1, stronger effect = lower value 0.866 | locus YDR502C, strain sam2, stronger effect = lower value 0.908 | locus YER155C, strain BEM2, stronger effect = lower value 0.792 | locus YGL086W, strain mad1, stronger effect = lower value 0.838 | locus YGR078C, strain PAC10, stronger effect = lower value 0.828 | locus YGR252W, strain gcn5, stronger effect = lower value 0.705 | locus YHR129C, strain ARP1, stronger effect = lower value 0.898 | locus YIL066C, strain RNR3, stronger effect = lower value 0.862 | locus YIL073C, strain SPO22, stronger effect = lower value 0.594 | locus YJL187C, strain SWE1 (second series), stronger effect = lower value 0.863
